# From PubChem BioAssay (NCATS)
# Inconclusive results are not listed. A call without a number means that no potency is given here. Activity calls are given as the source filed them. Unless noted, calls come from the whole dose curve; as a rule, active = well fitted curve in the direction sought with a large enough effect; inconclusive = small, poorly fitted or top-dose-only effect, or another doubt; inactive = no such curve, though single readings can be large; an effect the other way counts as inactive or inconclusive.
# Experiments:
# [1] = Cytometric Cell-Based qHTS for Inhibitors of the mTORC1 Signaling Pathway in MEF (Tsc2-/-, p53-/-) Cells (AID 2660);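 note: percent of cells above a phospho-rpS6 to PI ratio cutoff in each well; series mostly up to about 38 µM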
# Procedure, shortened: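 Cells are plated, treated with compound for 24 hrs at 37 degree Celsius, then fixed, blocked and immunostained for phospho-rpS6 Ser235/236. Propidium iodide counterstain follows. Per-well % positive cells is derived from the PI-normalized phospho-S6 signal.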
# [2] = High Content Imaging Cell-Based qHTS for Inhibitors of the mTORC1 Signaling Pathway in MEF (Tsc2-/-, p53-/-) Cells (AID 2666);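 note: percent of cells scored positive for phospho-rpS6 Ser235/236 immunostaining by imaging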; note: potency is the fitted concentration of half-maximal effect
# Procedure, shortened: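 Read-out: % positive cells per well, with thresholds from highest- and lowest-signal wells, based on phospho-rpS6 (Ser235/236) intensity normalized to Hoechst nuclear stain. Cells: Tsc2-/-, p53-/- MEFs carrying empty vector; compound 24 hrs, 37 degree Celsius.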
# [3] = High Content Imaging Cell-Based qHTS for Inhibitors of the mTORC1 Signaling Pathway in MEF Cells (AID 2667); note: potency is the fitted concentration of half-maximal effect
# Procedure, shortened: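 MEF (Tsc2-/-, p53-/-, WT Tsc2 re-expressed); cpd 24 h, 37 °C; PFA fix; Alexa-488 anti-p-rpS6 Ser235/236, PI, Hoechst; IN Cell imaging; Hoechst/Alexa-488 intensity ratio; % active cells, thresholds set from rapamycin and DMSO wells.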
# [4] = Cytometry Cell-Based qHTS for Inhibitors of the mTORC1 Signaling Pathway in MEF cells (AID 2668); note: potency is the fitted concentration of half-maximal effect
# Procedure, shortened: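 WT MEFs (Tsc2-/-, p53-/- stably re-expressing WT Tsc2) in DMEM + 10% FBS received compounds 24 hrs after plating, for 24 hrs at 37 degree Celsius. Fixed cells stained with Alexa-488 anti-phospho-rpS6 Ser235/236 and propidium iodide; laser-scanning cytometry read-out.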
# [5] = biological target: Ubiquitin carboxyl-terminal hydrolase 2 (Homo sapiens) (UniProt O75604); assay: qHTS Validation Assay for Inhibitors of Ubiquitin-specific Protease USP2a Using CHOP2 as the Reporter (AID 463106); note: potency is the fitted concentration of half-maximal effect
# Procedure, shortened: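 USP2 core (10nM final) was preincubated with compound for 30min at RT in 20mM Tris-HCl pH 8.0, 2mM CaCl2, 2mM beta-mercaptoethanol, 0.05% CHAPS. Ub-CHOP2 and reporter substrate (25nM each) were added, and fluorescence (Ex 485/Em 531nm) was read after 60min.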
# [6] = biological target: Tumor susceptibility gene 101 protein (Homo sapiens) (UniProt Q99816); assay: qHTS Validation Assay for Iinhibitors of HIV-1 Budding by Blocking the Interaction of PTAP/TSG101 (AID 485342; calls by dose curve)
# Procedure, shortened: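 Tsg101 binding domain (10 uM final) in pH 7.5 HEPES/NaCl/Tween 20/EDTA/TCEP buffer was mixed with pin-transferred compounds, then FITC-labeled PTAP peptide (50 nM final) was added; after 20 min at r.t., fluorescence polarization was read.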
# [7] = qHTS Validation Assay to Find Inhibitors of Chronic Active B-Cell Receptor Signaling (AID 485345; active = well fitted curve in the direction sought with a large enough effect in the main read-out, with a control signal flat, not every such curve was filed as active)
# Procedure, shortened: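 TMD8 ABC-DLBCL cells with dox-inducible green luciferase–IκBα fusion and red native luciferase; compounds 46 uM–3 nM, 4 h at 37C with doxycycline in 0.5% FBS IMDM. Green/red ratio normalized to basal and 10 uM MG-132.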
# [8] = biological target: Beta-2 adrenergic receptor (Homo sapiens) (UniProt P07550); assay: qHTS validation assay of beta-arrestin-biased ligands of beta2-adrenergic receptor (AID 485366)
# Procedure, shortened: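 Values derive from curve-fitted %Activity of a luminescent beta-arrestin recruitment reporter; compounds tested up to 46 microM on Tango cells for 18 hr at 37 degrees C, 5% CO2.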
# [9] = biological target: DNA polymerase III PolC-type (Bacillus subtilis (strain 168)) (UniProt P13267); assay: qHTS Validation Assay for the Inhibitors of DNA Replication in Gram-Positive Bacteria (AID 485295);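 note: PicoGreen fluorescence of double-stranded DNA made on primed circular M13 template; series mostly up to about 57 µM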
# Procedure, shortened: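 Reconstituted B. subtilis holoenzyme (Pol III, beta clamp, SSB, primase) was preincubated with compound at room temperature, then given single-stranded circular M13Gori plus dNTPs and NTPs. EDTA-containing PicoGreen stopped the reaction, and dsDNA product was read by fluorescence.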
# [10] = biological target: ATP-dependent 6-phosphofructokinase (Trypanosoma brucei brucei) (UniProt O15648); assay: qHTS Validation Assay to Find Inhibitors of T. brucei phosphofructokinase (AID 485368); note: potency is the fitted concentration of half-maximal effect
# Procedure, shortened: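 Enzyme reaction in triethanolamine buffer pH 8.0 with 5 mM MgCl2, 0.01% Tween20 and 0.1% BSA; PFK 1.25 nM, F6P 0.5 mM, ATP 0.1 mM, 45 min RT. ADP quantified by ADP-Glo.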
# Tumor susceptibility gene 101 protein (Homo sapiens), sequence (Q99816 whole entry, looked up, the tested form may be a part): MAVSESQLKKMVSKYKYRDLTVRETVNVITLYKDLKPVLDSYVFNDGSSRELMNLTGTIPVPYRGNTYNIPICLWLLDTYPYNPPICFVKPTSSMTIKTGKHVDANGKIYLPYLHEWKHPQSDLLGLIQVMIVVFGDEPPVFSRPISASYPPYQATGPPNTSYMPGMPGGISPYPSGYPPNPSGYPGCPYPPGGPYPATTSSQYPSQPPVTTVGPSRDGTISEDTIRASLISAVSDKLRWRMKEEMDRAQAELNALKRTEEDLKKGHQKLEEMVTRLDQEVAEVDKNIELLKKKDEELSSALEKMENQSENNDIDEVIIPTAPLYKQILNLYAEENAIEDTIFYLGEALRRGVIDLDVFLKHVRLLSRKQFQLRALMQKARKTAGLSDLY
# Ubiquitin carboxyl-terminal hydrolase 2 (Homo sapiens), sequence (O75604 whole entry, looked up): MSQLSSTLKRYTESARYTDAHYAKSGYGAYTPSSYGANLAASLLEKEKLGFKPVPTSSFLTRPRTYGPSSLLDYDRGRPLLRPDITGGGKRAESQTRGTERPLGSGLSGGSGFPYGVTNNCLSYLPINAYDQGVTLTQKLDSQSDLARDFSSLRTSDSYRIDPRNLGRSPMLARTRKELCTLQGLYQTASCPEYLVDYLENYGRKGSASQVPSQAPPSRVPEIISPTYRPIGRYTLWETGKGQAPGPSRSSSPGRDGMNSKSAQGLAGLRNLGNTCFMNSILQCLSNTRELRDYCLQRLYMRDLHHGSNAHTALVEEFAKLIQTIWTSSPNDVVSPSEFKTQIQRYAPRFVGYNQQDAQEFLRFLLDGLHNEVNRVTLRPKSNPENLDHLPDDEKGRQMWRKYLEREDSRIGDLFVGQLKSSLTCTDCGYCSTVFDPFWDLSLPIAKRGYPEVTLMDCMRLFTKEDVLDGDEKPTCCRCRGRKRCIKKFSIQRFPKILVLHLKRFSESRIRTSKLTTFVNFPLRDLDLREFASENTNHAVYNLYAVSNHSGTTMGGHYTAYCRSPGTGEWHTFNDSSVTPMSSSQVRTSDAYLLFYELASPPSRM
# ATP-dependent 6-phosphofructokinase (Trypanosoma brucei brucei), sequence (O15648 whole entry, looked up): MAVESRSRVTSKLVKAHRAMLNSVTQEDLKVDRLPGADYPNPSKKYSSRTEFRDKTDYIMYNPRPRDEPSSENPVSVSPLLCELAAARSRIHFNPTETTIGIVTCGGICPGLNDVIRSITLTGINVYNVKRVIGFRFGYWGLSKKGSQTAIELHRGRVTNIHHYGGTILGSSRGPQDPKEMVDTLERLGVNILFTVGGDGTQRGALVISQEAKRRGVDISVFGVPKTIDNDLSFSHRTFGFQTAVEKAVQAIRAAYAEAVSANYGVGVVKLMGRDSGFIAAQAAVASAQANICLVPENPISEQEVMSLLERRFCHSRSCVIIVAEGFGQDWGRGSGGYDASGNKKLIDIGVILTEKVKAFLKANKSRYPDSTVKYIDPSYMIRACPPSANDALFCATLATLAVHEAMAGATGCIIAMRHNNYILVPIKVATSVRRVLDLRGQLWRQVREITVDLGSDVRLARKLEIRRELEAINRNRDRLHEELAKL
# Beta-2 adrenergic receptor (Homo sapiens), sequence (P07550 whole entry, looked up): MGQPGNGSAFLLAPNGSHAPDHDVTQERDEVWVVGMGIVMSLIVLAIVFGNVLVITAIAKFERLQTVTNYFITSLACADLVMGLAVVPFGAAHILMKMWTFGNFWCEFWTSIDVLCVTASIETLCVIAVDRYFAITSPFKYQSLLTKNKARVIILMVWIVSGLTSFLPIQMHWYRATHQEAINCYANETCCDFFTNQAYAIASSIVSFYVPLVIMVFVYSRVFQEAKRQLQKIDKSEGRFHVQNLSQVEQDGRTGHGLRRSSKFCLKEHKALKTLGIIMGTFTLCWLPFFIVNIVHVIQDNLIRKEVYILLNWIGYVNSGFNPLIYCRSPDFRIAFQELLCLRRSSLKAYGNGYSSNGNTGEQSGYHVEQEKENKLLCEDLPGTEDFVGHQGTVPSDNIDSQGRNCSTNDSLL
# DNA polymerase III PolC-type (Bacillus subtilis (strain 168)), sequence (P13267 whole entry, looked up): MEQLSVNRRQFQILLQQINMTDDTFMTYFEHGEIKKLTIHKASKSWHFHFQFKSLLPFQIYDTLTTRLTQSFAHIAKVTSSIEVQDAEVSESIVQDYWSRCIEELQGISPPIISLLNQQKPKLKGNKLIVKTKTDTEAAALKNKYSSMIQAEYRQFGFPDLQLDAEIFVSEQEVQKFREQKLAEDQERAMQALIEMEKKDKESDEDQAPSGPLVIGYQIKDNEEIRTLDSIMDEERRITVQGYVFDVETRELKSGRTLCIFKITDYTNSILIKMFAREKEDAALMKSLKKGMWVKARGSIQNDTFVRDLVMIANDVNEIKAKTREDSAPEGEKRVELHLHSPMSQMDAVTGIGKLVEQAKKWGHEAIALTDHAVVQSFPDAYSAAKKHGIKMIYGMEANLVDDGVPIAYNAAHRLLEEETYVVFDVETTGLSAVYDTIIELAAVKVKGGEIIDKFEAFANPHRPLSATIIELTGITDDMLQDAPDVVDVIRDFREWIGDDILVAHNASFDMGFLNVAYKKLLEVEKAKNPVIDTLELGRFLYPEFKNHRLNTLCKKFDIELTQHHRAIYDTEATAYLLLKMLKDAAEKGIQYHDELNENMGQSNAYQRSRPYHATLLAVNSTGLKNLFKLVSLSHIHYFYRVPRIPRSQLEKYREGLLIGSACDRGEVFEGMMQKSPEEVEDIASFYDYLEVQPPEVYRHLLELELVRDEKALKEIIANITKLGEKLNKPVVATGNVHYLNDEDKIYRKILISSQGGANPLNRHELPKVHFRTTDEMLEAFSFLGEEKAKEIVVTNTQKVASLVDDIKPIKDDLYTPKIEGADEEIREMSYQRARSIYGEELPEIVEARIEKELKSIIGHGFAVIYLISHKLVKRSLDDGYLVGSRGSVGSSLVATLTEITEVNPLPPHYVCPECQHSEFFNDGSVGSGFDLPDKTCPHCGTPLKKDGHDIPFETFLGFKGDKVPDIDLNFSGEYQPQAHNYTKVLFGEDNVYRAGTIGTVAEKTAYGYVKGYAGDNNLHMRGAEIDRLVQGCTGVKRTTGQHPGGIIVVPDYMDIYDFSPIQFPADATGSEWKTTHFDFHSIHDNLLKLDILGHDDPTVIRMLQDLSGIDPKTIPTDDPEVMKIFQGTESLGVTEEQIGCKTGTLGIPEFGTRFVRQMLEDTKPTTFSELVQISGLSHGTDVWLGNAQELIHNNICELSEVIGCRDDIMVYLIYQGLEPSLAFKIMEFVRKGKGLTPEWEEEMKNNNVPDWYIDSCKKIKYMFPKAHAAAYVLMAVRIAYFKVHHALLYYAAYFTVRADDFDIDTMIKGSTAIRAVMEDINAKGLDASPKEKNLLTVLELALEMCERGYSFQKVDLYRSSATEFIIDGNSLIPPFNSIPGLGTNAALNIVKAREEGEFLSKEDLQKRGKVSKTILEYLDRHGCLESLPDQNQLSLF
SMILES,outcome [1],Potency [2],Potency [3],Potency [4],Potency [5],outcome [6],outcome [7],outcome [8],Potency [9],Potency [10]
O=C(O)CC1CC(c2ccccc2)=NO1 (stereo not drawn),inactive,inactive,inactive,inactive,inactive,inactive,inactive,–,–,–
CC(C)CC(NP(=O)(O)O[C@@H]1O[C@@H](C)[C@H](O)[C@@H](O)[C@H]1O)C(=O)NC(Cc1c[nH]c2ccccc12)C(=O)O (stereo partly drawn),inactive,inactive,inactive,inactive,inactive,inactive,inactive,inactive,–,–
CCCCC#Cc1nc(NC)c2ncn([C@@H]3O[C@H](CO)[C@@H](O)[C@H]3O)c2n1,inactive,inactive,inactive,inactive,inactive,–,–,inactive,inactive,–
CCc1c(C(=O)NCCc2ccc(N3CCCCC3)cc2)[nH]c2ccc(Cl)cc12,inactive,inactive,inactive,inactive,–,inactive,inactive,inactive,inactive,–
CCN(CC)c1ncnc2c1ncn2[C@@H]1O[C@H](COP(=O)(O)OP(=O)(O)C(Br)(Br)P(=O)(O)O)[C@@H](O)[C@H]1O,inactive,inactive,inactive,inactive,inactive,inactive,inactive,inactive,inactive,inactive
NC(=S)NCCC[C@H](N)C(=O)O,inactive,inactive,inactive,inactive,–,inactive,inactive,–,inactive,19 µM (active)
CSc1nc(N)c2ncn([C@@H]3O[C@H](COP(=O)(O)OP(=O)(O)OP(=O)(O)O)[C@@H](O)[C@H]3O)c2n1,inactive,inactive,inactive,inactive,inactive,–,–,inactive,inactive,–
CSc1ccccc1N1CCN(CCCCCC(=O)NC2CCCc3ccccc32)CC1 (stereo not drawn),–,inactive,–,11.7 µM (active),inactive,inactive,–,inactive,inactive,inactive
CCOC(=O)N1CCN(/[N+]([O-])=N/Oc2ccc([N+](=O)[O-])cc2[N+](=O)[O-])CC1,–,13.1 µM (active),inactive,–,inactive,inactive,–,inactive,inactive,–
CCCC1(C)C(C#N)(C#N)C1(C#N)C#N,–,inactive,2.33 µM (active),–,–,–,–,inactive,inactive,inactive
N#C/C(=C\c1ccc(-c2cc(Cl)ccc2Cl)o1)C(=O)Nc1cccc2ncccc12,–,inactive,inactive,inactive,inactive,inactive,–,inactive,inactive,–
OCC1O[C@H]([S-])[C@H](O)[C@@H](O)[C@@H]1O.[Au+] (stereo partly drawn),–,inactive,inactive,inactive,18.5 µM (active),–,–,inactive,inactive,2.69 µM (active)
CC1OC1P(=O)(O)O (stereo not drawn),–,inactive,inactive,inactive,inactive,inactive,inactive,inactive,inactive,–
NS(=O)(=O)C#Cc1ccccc1,–,inactive,inactive,–,inactive,inactive,–,inactive,–,inactive
O=C1NC(=O)/C(=C/c2ccc3nccnc3c2)S1,–,inactive,–,16.5 µM (active),inactive,inactive,–,inactive,inactive,inactive
Nc1ncnc2c1c(I)cn2[C@@H]1C[C@H](N)[C@@H](O)[C@H]1O,–,inactive,inactive,–,inactive,–,–,inactive,inactive,–
CN1C2CC(OC(=O)[C@H](CO)c3ccccc3)CC1C1OC12 (stereo partly drawn),–,inactive,inactive,inactive,inactive,inactive,inactive,inactive,–,inactive
CN(C)CCCO[C@@H]1[C@H]2OC(C)(C)O[C@H]2O[C@@H]1[C@H](O)CO,–,inactive,inactive,inactive,inactive,inactive,inactive,inactive,inactive,–
C#C[C@]1(O)CC[C@H]2[C@@H]3CCC4=Cc5oncc5CC4(C)[C@H]3CCC21C (stereo partly drawn),–,inactive,inactive,inactive,–,inactive,–,inactive,inactive,–
Cc1cc(NC2CCCCC2)nc(-n2nc(C)cc2C)n1,–,inactive,inactive,inactive,–,inactive,inactive,inactive,inactive,–
CC[C@@H](C)[C@H]1O[C@]2(CC[C@H]1C)C[C@@H]1C[C@@H](CC=C(C)[C@@H](O[C@H]3C[C@H](OC)[C@@H](O[C@H]4C[C@H](OC)[C@@H](O)[C@H](C)O4)[C@H](C)O3)[C@@H](C)C=CC=C3CO[C@@H]4[C@H](O)C(C)=C[C@@H](C(=O)O1)[C@]34O)O2,–,–,–,–,–,inactive,–,–,–,inactive
CNCC[C@H](Oc1ccc(C(F)(F)F)cc1)c1ccccc1,–,inactive,–,–,inactive,–,–,inactive,inactive,–
